# Test results as given in publication PMC11062922 (Nature Chemical Biology, 2023).
# Read-outs that look alike come from different tables or passages of the source.
# What was measured:
# ADCK3 = tested on: ADCK3; design: species or system human, MV4-11 + K-562 + COLO205 + SK-N-BE2 + OVCAR-8; conditions: read-out: apparent Kd; compound concentrations: 100 nM and 1000 nM (sheet 'Samples'), CATDS: 0.13841841759658599; n = 1
# CSNK1A1 = tested on: CSNK1A1; design: species or system human, MV4-11 + K-562 + COLO205 + SK-N-BE2 + OVCAR-8; conditions: read-out: apparent Kd; compound concentrations: 100 nM and 1000 nM (sheet 'Samples'), CATDS: 0.108738920150242; n = 1
# CSNK1D = tested on: CSNK1D; design: species or system human, MV4-11 + K-562 + COLO205 + SK-N-BE2 + OVCAR-8; conditions: read-out: apparent Kd; compound concentrations: 100 nM and 1000 nM (sheet 'Samples'), CATDS: 0.110076630605661; n = 1
# CSNK1E = tested on: CSNK1E; design: species or system human, MV4-11 + K-562 + COLO205 + SK-N-BE2 + OVCAR-8; conditions: read-out: apparent Kd; compound concentrations: 100 nM and 1000 nM (sheet 'Samples'), CATDS: 0.12792065759961399; n = 1
# ILK = tested on: ILK; design: species or system human, MV4-11 + K-562 + COLO205 + SK-N-BE2 + OVCAR-8; conditions: read-out: apparent Kd; compound concentrations: 100 nM and 1000 nM (sheet 'Samples'), CATDS: 9.4718278447494406E-2; n = 1
# LIMK1 = tested on: LIMK1; design: species or system human, MV4-11 + K-562 + COLO205 + SK-N-BE2 + OVCAR-8; conditions: read-out: apparent Kd, compound concentrations: 100 nM and 1000 nM (sheet 'Samples'), n = 1
# MAP2K2 = tested on: MAP2K2; design: species or system human, MV4-11 + K-562 + COLO205 + SK-N-BE2 + OVCAR-8; conditions: read-out: apparent Kd; compound concentrations: 100 nM and 1000 nM (sheet 'Samples'), CATDS: 0.102896761563019; n = 1
# MAPK10 = tested on: MAPK10; design: species or system human, MV4-11 + K-562 + COLO205 + SK-N-BE2 + OVCAR-8; conditions: read-out: apparent Kd; compound concentrations: 100 nM and 1000 nM (sheet 'Samples'), CATDS: 5.09024054826294E-2; n = 1
# MAPK14 = tested on: MAPK14; design: species or system human, MV4-11 + K-562 + COLO205 + SK-N-BE2 + OVCAR-8; conditions: read-out: apparent Kd; compound concentrations: 100 nM and 1000 nM (sheet 'Samples'), CATDS: 0.11352717514973699; n = 1
# MAPK9 = tested on: MAPK9; design: species or system human, MV4-11 + K-562 + COLO205 + SK-N-BE2 + OVCAR-8; conditions: read-out: apparent Kd; compound concentrations: 100 nM and 1000 nM (sheet 'Samples'), CATDS: 5.50671155445017E-2; n = 1
# MAPKAPK2 = tested on: MAPKAPK2; design: species or system human, MV4-11 + K-562 + COLO205 + SK-N-BE2 + OVCAR-8; conditions: read-out: apparent Kd; compound concentrations: 100 nM and 1000 nM (sheet 'Samples'), CATDS: 5.16854933400041E-2; n = 1
# NNT = tested on: NNT; design: species or system human, MV4-11 + K-562 + COLO205 + SK-N-BE2 + OVCAR-8; conditions: read-out: apparent Kd; compound concentrations: 100 nM and 1000 nM (sheet 'Samples'), CATDS: 4.6144486459290798E-2; n = 1
# PRKAG1 = tested on: PRKAG1; design: species or system human, MV4-11 + K-562 + COLO205 + SK-N-BE2 + OVCAR-8; conditions: read-out: apparent Kd; compound concentrations: 100 nM and 1000 nM (sheet 'Samples'), CATDS: 9.6836813668462501E-2; n = 1
# VDAC3 = tested on: VDAC3; design: species or system human, MV4-11 + K-562 + COLO205 + SK-N-BE2 + OVCAR-8; conditions: read-out: apparent Kd; compound concentrations: 100 nM and 1000 nM (sheet 'Samples'), CATDS: 4.4921279998790198E-2; n = 1
# ADCK1 = tested on: ADCK1; design: species or system human, MV4-11 + K-562 + COLO205 + SK-N-BE2 + OVCAR-8; conditions: read-out: apparent Kd; compound concentrations: 100 nM and 1000 nM (sheet 'Samples'), CATDS: 0.14562784613858401; n = 1
# NEK1 = tested on: NEK1; design: species or system human, MV4-11 + K-562 + COLO205 + SK-N-BE2 + OVCAR-8; conditions: read-out: apparent Kd; compound concentrations: 100 nM and 1000 nM (sheet 'Samples'), CATDS: 0.19071251042520401; n = 1
# NEK3 = tested on: NEK3; design: species or system human, MV4-11 + K-562 + COLO205 + SK-N-BE2 + OVCAR-8; conditions: read-out: apparent Kd; compound concentrations: 100 nM and 1000 nM (sheet 'Samples'), CATDS: 0.104444124059675; n = 1
# PIK3CG = tested on: PIK3CG; design: species or system human, MV4-11 + K-562 + COLO205 + SK-N-BE2 + OVCAR-8; conditions: read-out: apparent Kd; compound concentrations: 100 nM and 1000 nM (sheet 'Samples'), CATDS: 0.203728906999049; n = 1
# Q6ZSR9 = Q6ZSR9 (human, UniProt Q6ZSR9); design: species or system MV4-11 + K-562 + COLO205 + SK-N-BE2 + OVCAR-8; conditions: read-out: apparent Kd; compound concentrations: 100 nM and 1000 nM (sheet 'Samples'), CATDS: 0.122629729389454; n = 1
# Q6ZSR9, sequence (Q6ZSR9 whole entry, looked up): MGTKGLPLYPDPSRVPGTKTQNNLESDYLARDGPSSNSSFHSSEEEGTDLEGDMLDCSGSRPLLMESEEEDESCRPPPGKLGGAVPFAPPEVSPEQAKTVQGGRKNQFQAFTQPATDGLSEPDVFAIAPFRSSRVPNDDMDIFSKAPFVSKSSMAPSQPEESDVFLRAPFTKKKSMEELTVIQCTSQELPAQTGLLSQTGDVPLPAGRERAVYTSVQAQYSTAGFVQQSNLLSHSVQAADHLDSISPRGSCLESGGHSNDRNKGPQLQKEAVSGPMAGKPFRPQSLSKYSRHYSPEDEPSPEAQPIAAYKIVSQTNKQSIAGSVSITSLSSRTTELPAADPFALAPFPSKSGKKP
# ULK3 = tested on: ULK3; design: species or system human, MV4-11 + K-562 + COLO205 + SK-N-BE2 + OVCAR-8; conditions: read-out: apparent Kd; compound concentrations: 100 nM and 1000 nM (sheet 'Samples'), CATDS: 0.13028538158994399; n = 1
smiles,measurement,setting,value
Cl.Fc1ccc(-c2nc3n(c2-c2ccncc2)CCS3)cc1 [SKF-86002-A2],potency estimated from few doses,ADCK3,74.5 nM
same,potency estimated from few doses,CSNK1A1,113 nM
same,potency estimated from few doses,CSNK1D,110 nM
same,potency estimated from few doses,CSNK1E,84.8 nM
same,potency estimated from few doses,ILK,148 nM
same,potency estimated from few doses,LIMK1; CATDS: 4.5083762748743803E-2,1770 nM
same,potency estimated from few doses,MAP2K2,125 nM
same,potency estimated from few doses,MAPK10,946 nM
same,potency estimated from few doses,MAPK14,104 nM
same,potency estimated from few doses,MAPK9,681 nM
same,potency estimated from few doses,MAPKAPK2,885 nM
same,potency estimated from few doses,NNT,1550 nM
same,potency estimated from few doses,PRKAG1,141 nM
same,potency estimated from few doses,VDAC3,1810 nM
COc1cc(Nc2nccc(N3CCC(NS(=O)(=O)c4ccc(NC(C)=O)cc4)CC3)n2)cc(OC)c1OC [GSK1379825A],potency estimated from few doses,ADCK1,1000 nM
same,potency estimated from few doses,LIMK1; CATDS: 0.152053831473141,921 nM
same,potency estimated from few doses,NEK1,610 nM
same,potency estimated from few doses,NEK3,2360 nM
same,potency estimated from few doses,PIK3CG,547 nM
same,potency estimated from few doses,Q6ZSR9,1490 nM
same,potency estimated from few doses,ULK3,1280 nM
